Measurements reported in PubChem BioAssay AID1159554 (Broad Institute, 2015).
The whole screen tested about 94,000 compounds, of which about 2,100 (2.2%) were called active. No stated cut-off is given here; in the data, active means activity change below about -80%; inconclusive means no clear call, values can overlap the other calls; inactive means above that. Only a selection was taken, and actives are over-represented in it overall.

assay: Dd2 malaria parasite growth inhibition – SYBR Green fluorescence, single dose replicates, primary screen (AID 1159554); conditions: P. falciparum Dd2 growth, 72 h, at 10 µM, stronger effect = lower value

Activity change, inactive:
C[C@@H]1CCCCO[C@@H](CN(C)Cc2ccc3c(c2)OCO3)[C@@H](C)CN([C@@H](C)CO)C(=O)c2cc(NC(=O)Nc3ccccc3)ccc2O1 -36.8%, CCCNC(=O)N1[C@H](CO)[C@H](c2ccccc2)[C@H]1CNC(=O)C1CCCCC1 6.57%, C[C@H](CO)N1C[C@H](C)[C@H](CN(C)S(C)(=O)=O)Oc2ncc(C3=CCCC3)cc2C1=O 25.5%, COCC(=O)N1C[C@@H](C)[C@H](OC)CN(C)C(=O)c2ccc(NC(=O)c3ccc(F)cc3)cc2OC[C@H]1C 12.6%, O=C(C[C@H]1CC[C@@H](NC(=O)CC2CC2)[C@@H](CO)O1)NCc1ccccc1 10.8%, O=C(C[C@@H]1C[C@@H]2c3cc(NC(=O)c4ccc5c(c4)OCO5)ccc3O[C@@H]2[C@H](CO)O1)NCCc1ccccc1 -3.19%, C[C@@H]1CN([C@@H](C)CO)C(=O)c2cccc(NC(=O)c3cnccn3)c2O[C@H]1CN(C)Cc1ccc(-c2ccccc2)cc1 -64.1%, CCC(=O)N1CCC2(CC1)CN(Cc1cc(F)ccc1F)[C@@H](CO)c1c2c2ccc(OC)cc2n1C -73%, COc1ccc(-c2cnc3c(c2)C(=O)N([C@@H](C)CO)C[C@H](C)[C@@H](CN(C)C(=O)C2CC2)O3)cc1 13.9%, C[C@H](CO)N1C[C@H](C)[C@@H](CN(C)CC2CC2)OCCCC[C@H](C)Oc2ccc(NC(=O)Nc3ccccc3)cc2C1=O 3.68%, O=C(CC1CC1)N[C@@H]1C[C@@H]2O[C@H](CO)CC[C@@H]2O[C@@H]1CCc1ccc(C#Cc2ccccc2)cc1 -36.1%, O=C(NC[C@H]1CC[C@@H]2[C@@H](CN2S(=O)(=O)c2ccccc2F)O1)C1CCCCC1 81.8%, CC(C)NC(=O)Nc1ccc2c(c1)C(=O)N([C@H](C)CO)C[C@H](C)[C@H](CN(C)C(=O)Nc1ccc(C(F)(F)F)cc1)OCCCC[C@@H](C)O2 1.85%, CC(C)NC(=O)Nc1ccc2c(c1)C(=O)N([C@H](C)CO)C[C@H](C)[C@@H](CN(C)CC1CCCCC1)OCCCC[C@@H](C)O2 -13.3%, CC(=O)N(C)C[C@H]1Oc2cc(C#Cc3ccccc3F)ccc2S(=O)(=O)N([C@H](C)CO)C[C@@H]1C -24.1%, CCCNC(=O)C[C@@H]1CC[C@H]2[C@@H](COc3ccc(NC(=O)C4CCCC4)cc3C(=O)N2C)O1 5.93%, Cn1cnc(S(=O)(=O)N2C[C@@H](O)COC[C@@H]3O[C@H](CC(=O)NC4CCC4)CC[C@H]32)c1 8.29%, N#C[C@@H]1[C@H](c2ccccc2C2=CCCCC2)[C@@H](CO)N1S(=O)(=O)c1cccc(F)c1 -43.9%, CC(C)NC(=O)Nc1cccc2c1O[C@H](CN(C)CC1CCCCC1)[C@H](C)CN([C@H](C)CO)C2=O -26.3%, C[C@@H]1CN([C@H](C)CO)C(=O)c2c(c3ccccc3n2C)-c2ccccc2CO[C@@H]1CN(C)Cc1ccc(F)cc1 -64.4%, Cc1ccc(S(=O)(=O)N(C)C[C@H]2OCc3ccccc3-c3ccccc3C(=O)N([C@@H](C)CO)C[C@@H]2C)cc1 -59.6%, C[C@@H]1CCCCO[C@H](CN(C)C(=O)Nc2cccc3ccccc23)[C@@H](C)CN([C@H](C)CO)C(=O)c2cc(NC(=O)Nc3ccc4c(c3)OCO4)ccc2O1 -49.2%, COc1cccc(CNC(=O)C[C@@H]2CC[C@@H]3[C@H](COc4ccc(NC(C)=O)cc4C(=O)N3C)O2)c1 -0.731%, CC(C)NC(=O)N(C)C[C@@H]1OCc2ccccc2-c2c(n(C)c3ccccc23)C(=O)N([C@@H](C)CO)C[C@H]1C 16%, O=C(Nc1ccccc1F)N1CC(=O)N2[C@@H](CO)[C@H](c3ccc(C#CC4CCCC4)cc3)[C@@H]2C1 -8.5%, CCCNC(=O)[C@@H]1[C@@H](CO)[C@@H]2Cn3c(ccc(-c4cccc(OC)c4)c3=O)[C@H]1N2C(=O)NCCC 8.98%, C[C@@H]1CCCCO[C@H](CN(C)S(C)(=O)=O)[C@@H](C)CN([C@H](C)CO)C(=O)c2cc(NC(=O)Nc3ccc4c(c3)OCO4)ccc2O1 25.2%, COc1cccc(-c2ccc3n(c2=O)C[C@H]2[C@H](CO)[C@@H](C(=O)NC4CCCC4)[C@@H]3N2C)c1 2.57%, Cc1noc(C)c1NC(=O)N(C)C[C@@H]1Oc2cc(Br)ccc2S(=O)(=O)N([C@@H](C)CO)C[C@H]1C 12.9%, C[C@@H]1CN([C@H](C)CO)C(=O)c2cc(NC(=O)Nc3ccc(F)cc3)ccc2O[C@@H](C)CCCCO[C@H]1CN(C)Cc1ccc(Cl)c(Cl)c1 -77.2%, Cc1noc(C)c1S(=O)(=O)Nc1ccc2c(c1)C(=O)N([C@@H](C)CO)C[C@@H](C)[C@H](CN(C)C(=O)Nc1cccc3ccccc13)OCCCC[C@H](C)O2 -39%, O=C1CN(Cc2ccccc2)C[C@H]2[C@H](c3ccc(-c4ccccc4)cc3)[C@@H](CO)N12 -11%, Cc1ccc(S(=O)(=O)Nc2ccc3c(c2)C(=O)N([C@H](C)CO)C[C@@H](C)[C@@H](CN(C)C)OCCCC[C@@H](C)O3)cc1 -28.5%, COc1ccc2c3c(n(C)c2c1)[C@@H](CO)N(Cc1ccccc1)CC31CN(C(=O)C2CC2)C1 -20.3%, COCC#Cc1ccc([C@@H]2[C@@H](CO)N3C(=O)CN(C(=O)C4CCCC4)C[C@@H]23)cc1 -28.5%, C[C@H](CO)N1C[C@H](C)[C@H](CN(C)S(=O)(=O)c2ccccc2)Oc2c(NC(=O)CCCCCC(=O)Nc3ccccc3N)cccc2C1=O -73.2%, CCC(=O)N1CC2(C1)CN(Cc1nccs1)[C@@H](CO)c1c2c2ccc(OC)cc2n1C 3.74%, Cc1ccc(S(=O)(=O)N(C)C[C@@H]2OCCCC[C@@H](C)Oc3ccc(NS(=O)(=O)c4ccccc4)cc3C(=O)N([C@H](C)CO)C[C@@H]2C)cc1 -57.4%, CCCNC(=O)C[C@@H]1CC[C@H]2[C@@H](COC[C@@H](O)CN2Cc2ccccc2F)O1 7.46%

Activity change, active:
Cc1ccc(S(=O)(=O)Nc2ccc3c(c2)CC(=O)N([C@@H](C)CO)C[C@H](C)[C@H](CN(C)Cc2ccc(C(=O)Nc4ccccc4N)cc2)O3)cc1 -86.6%, CC(C)CC#Cc1ccc2c(c1)O[C@H](CN(C)Cc1ccccc1F)[C@@H](C)CN([C@@H](C)CO)S2(=O)=O -84.7%, COc1ccc2c3c(n(C)c2c1)[C@H](CO)N(C(=O)CC1CC1)CC31CCN(Cc2nccs2)CC1 -91.8%, C[C@@H]1CN([C@@H](C)CO)C(=O)Cc2cc(NC(=O)C3CCCCC3)ccc2O[C@@H]1CN(C)Cc1ccc(C(=O)Nc2ccccc2N)cc1 -83.7%, COc1ccc2c3c([nH]c2c1)[C@H](CO)N(Cc1ccccc1Cl)CC31CN(C(=O)C2CC2)C1 -92.3%, Cc1ccc(S(=O)(=O)N(C)C[C@@H]2OCCCC[C@@H](C)Oc3ccc(NC(=O)Nc4ccc(C(F)(F)F)cc4)cc3C(=O)N([C@@H](C)CO)C[C@@H]2C)cc1 -86.1%
